Results reported in PubChem BioAssay (Tox21).
Records with an inconclusive call do not appear. Activity calls are given as the source filed them. Unless noted, the call rests on the fitted dose curve; in most records, active means well fitted curve in the direction sought with a large enough effect in the repeat runs; inconclusive means weak or mixed curves; inactive means flat fitted curve, though single readings scatter.

Legend:
[1] = qHTS assay to test for compound auto fluorescence at 535 nm (green) in HEK293 cells (AID 720680)
[2] = qHTS assay to test for compound auto fluorescence at 460 nm (blue) in HEK293 cell free culture (AID 720681)
Procedure, shortened: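 Compounds were added to cell-free DMEM with 10% FBS and fluorescence read directly. The blue channel used 405 nm excitation and 460 nm emission, with triamterene as the reference fluorophore.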

[3] = qHTS assay to test for compound auto fluorescence at 535 nm (green) in HEK293 cell free culture (AID 720682)
Procedure, shortened: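 Compounds were pin-transferred into cell-free DMEM with 10% FBS, and green fluorescence was read at excitation 485 nm and emission 535 nm. Intensities were expressed as fluorescein-equivalent values.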

[4] = qHTS assay to test for compound auto fluorescence at 590 nm (red) in HEK293 cell free culture (AID 720683)
Procedure, shortened: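 Cell-free wells of DMEM with 10% FBS received compound, and intrinsic fluorescence was read at excitation/emission 540/590 nm. Values expressed as equivalence to Rose Bengal sodium.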

[5] = qHTS assay to test for compound auto fluorescence at 590 nm (red) in HepG2 cell free culture (AID 720684)
Procedure, shortened: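 Compound was pinned into wells holding MEM with 10% FBS and no cells, and red fluorescence was read at Ex/Em 540/590 nm. Signal is expressed as auto fluorescence equivalency relative to Rose Bengal sodium.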

[6] = qHTS assay to test for compound auto fluorescence at 460 nm (blue) in HepG2 cell free culture (AID 720685)
Procedure, shortened: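 Compound (23 nL) or DMSO pinned into cell-free MEM with 10% FBS; blue fluorescence read at 405/460 nm excitation/emission, expressed as auto-fluorescence equivalency to triamterene.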

[7] = qHTS assay to test for compound auto fluorescence at 535 nm (green) in HepG2 cell free culture (AID 720686)
[8] = qHTS assay to test for compound auto fluorescence at 460 nm (blue) in HepG2 cells (AID 720687)
Procedure, shortened: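 HepG2 cells in MEM with 10% FBS, attached overnight at 37 C, were exposed to compound or DMSO for 1 hr at 37 C, 5% CO2. Blue fluorescence was read at 405/460 nm, with triamterene as reference fluorophore.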

[9] = target: Glucocorticoid receptor (Homo sapiens) (UniProt P04150); assay: qHTS assay to identify small molecule agonists of the glucocorticoid receptor (GR) signaling pathway (AID 720691; active means well fitted activation curve with a large enough effect in the signal ratio in the repeat runs, not every such curve was filed as active; the % refers to the signal ratio)
Procedure, shortened: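 Fluorescence intensity from LiveBLAzer B/G FRET substrate (2 h, room temperature) reports beta-lactamase expression driven by the glucocorticoid response element in GR-bla HeLa cells after 18 h compound exposure at 37 C.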

[10] = target: Glucocorticoid receptor (Homo sapiens) (UniProt P04150); assay: qHTS assay to identify small molecule antagonists of the glucocorticoid receptor (GR) signaling pathway (AID 720692; active means well fitted inhibition curve with a large enough effect in the signal ratio in the repeat runs, not every such curve was filed as active; the % refers to the signal ratio)
Procedure, shortened: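 HeLa GR-bla cells; cmpd + dex 5 nM final, 18 h 37 C; LiveBLAzer B/G FRET substrate 2 h RT; fluorescence intensity read. Antagonist mode, qHTS.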
On the % scale 0 is the no-effect control and ±100 the full control effect.

Sequence of Glucocorticoid receptor (Homo sapiens) (P04150 whole entry, looked up): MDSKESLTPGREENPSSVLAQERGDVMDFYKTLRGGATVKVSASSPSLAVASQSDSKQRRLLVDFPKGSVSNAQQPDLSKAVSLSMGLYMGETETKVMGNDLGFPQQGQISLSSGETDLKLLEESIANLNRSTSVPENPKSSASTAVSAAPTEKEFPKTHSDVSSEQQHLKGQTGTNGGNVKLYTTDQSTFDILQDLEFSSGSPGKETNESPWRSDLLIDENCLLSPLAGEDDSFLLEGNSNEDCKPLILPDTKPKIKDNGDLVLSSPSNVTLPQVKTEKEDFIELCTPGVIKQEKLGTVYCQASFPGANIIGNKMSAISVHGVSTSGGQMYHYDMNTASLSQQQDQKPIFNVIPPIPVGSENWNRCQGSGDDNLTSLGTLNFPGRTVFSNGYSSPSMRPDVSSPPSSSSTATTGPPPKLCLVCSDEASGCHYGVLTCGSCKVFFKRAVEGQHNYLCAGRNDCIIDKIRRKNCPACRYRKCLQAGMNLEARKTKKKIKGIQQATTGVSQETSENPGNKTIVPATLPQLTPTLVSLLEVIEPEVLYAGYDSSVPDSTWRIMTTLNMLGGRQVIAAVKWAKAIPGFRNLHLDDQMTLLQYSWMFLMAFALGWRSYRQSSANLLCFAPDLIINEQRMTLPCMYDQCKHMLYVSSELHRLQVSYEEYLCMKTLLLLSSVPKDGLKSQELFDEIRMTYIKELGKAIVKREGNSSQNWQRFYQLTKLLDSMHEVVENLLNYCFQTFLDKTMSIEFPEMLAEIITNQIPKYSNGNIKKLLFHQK

CCCN(CCC)CCc1cccc2c1CC(=O)N2
inactive: outcome [1] | outcome [2] | outcome [3] | outcome [4] | outcome [5] | outcome [6] | outcome [7] | outcome [8] | Potency [9]

COc1ccc(CCN(C)CCCC(C#N)(c2cc(OC)c(OC)c(OC)c2)C(C)C)cc1OC (centres undefined)
inactive: outcome [1] | outcome [2] | outcome [3] | outcome [4] | outcome [5] | outcome [6] | outcome [7] | outcome [8] | Potency [9] | Potency [10]

NC(=O)Nc1ccccc1
inactive: outcome [1] | outcome [2] | outcome [3] | outcome [4] | outcome [5] | outcome [6] | outcome [7] | outcome [8] | Potency [9]

CN(C)CCCN1c2ccccc2CCc2ccc(Cl)cc21
inactive: outcome [1] | outcome [2] | outcome [3] | outcome [4] | outcome [5] | outcome [6] | outcome [7] | outcome [8] | Potency [9]

CC(C)=CCCC(C)CC(=O)O (centres undefined)
inactive: outcome [1] | outcome [2] | outcome [3] | outcome [4] | outcome [5] | outcome [6] | outcome [7] | outcome [8] | Potency [9]

FC1(F)C(F)(F)C(F)(F)C2(F)C(F)(F)C(F)(F)C(F)(F)C(F)(F)C2(F)C1(F)F (centres undefined)
inactive: outcome [1] | outcome [2] | outcome [3] | outcome [4] | outcome [5] | outcome [6] | outcome [7] | outcome [8] | Potency [9]

C=CCS(=O)(=O)O
inactive: outcome [1] | outcome [2] | outcome [3] | outcome [4] | outcome [5] | outcome [6] | outcome [7] | outcome [8] | Potency [9]

O=C(O)CN(CCOCCOCCN(CC(=O)O)CC(=O)O)CC(=O)O
inactive: outcome [1] | outcome [2] | outcome [3] | outcome [4] | outcome [5] | outcome [6] | outcome [7] | outcome [8] | Potency [9] | Potency [10]

C[C@H](NC(CCc1ccccc1)C(=O)O)C(=O)N1CCC[C@H]1C(=O)O (some centres undefined)
inactive: outcome [1] | outcome [2] | outcome [3] | outcome [4] | outcome [5] | outcome [6] | outcome [7] | outcome [8] | Potency [9] | Potency [10]

CC(=O)CC(C)C
inactive: outcome [1] | outcome [2] | outcome [3] | outcome [4] | outcome [5] | outcome [6] | outcome [7] | outcome [8] | Potency [9] | Potency [10]

CO[C@]12C[C@@H](COC(=O)c3cncc(Br)c3)CN(C)[C@@H]1Cc1cn(C)c3cccc2c13
inactive: outcome [1] | outcome [2] | outcome [3] | outcome [4] | outcome [5] | outcome [6] | outcome [7] | outcome [8] | Potency [9] | Potency [10]

CC/C=C\CCOC(C)=O
inactive: outcome [1] | outcome [2] | outcome [3] | outcome [4] | outcome [5] | outcome [6] | outcome [7] | outcome [8] | Potency [9] | Potency [10]

Cc1[nH]c(=O)c(C#N)cc1-c1ccc2nccn2c1
inactive: outcome [1] | outcome [2] | outcome [3] | outcome [4] | outcome [5] | outcome [6] | outcome [7] | outcome [8] | Potency [9] | Potency [10]

CCCCCOC(=O)CCCCC
inactive: outcome [1] | outcome [2] | outcome [3] | outcome [4] | outcome [5] | outcome [6] | outcome [7] | outcome [8] | Potency [9]

CCOC(=O)[C@H](CCc1ccccc1)N[C@@H](C)C(=O)N1[C@H](C(=O)O)C[C@@H]2CCC[C@@H]21
inactive: outcome [1] | outcome [2] | outcome [3] | outcome [4] | outcome [5] | outcome [6] | outcome [7] | outcome [8] | Potency [9]

Cc1nc2c([nH]1)c(=O)n(C)c(=O)n2Cc1ccco1
inactive: outcome [1] | outcome [2] | outcome [3] | outcome [4] | outcome [5] | outcome [6] | outcome [7] | outcome [8] | Potency [9]

CC(C)NCC(O)c1ccc(NS(C)(=O)=O)cc1 (centres undefined)
inactive: outcome [1] | outcome [2] | outcome [3] | outcome [4] | outcome [5] | outcome [6] | outcome [7] | outcome [8] | Potency [9] | Potency [10]

COc1ccc2c(c1)c(CC(=O)OCC(=O)O)c(C)n2C(=O)c1ccc(Cl)cc1
inactive: outcome [1] | outcome [2] | outcome [3] | outcome [4] | outcome [5] | outcome [6] | outcome [7] | outcome [8]

N=C(N)c1ccc(OCCCOc2ccc(C(=N)N)cc2)cc1
inactive: outcome [1] | outcome [2] | outcome [3] | outcome [4] | outcome [5] | outcome [6] | outcome [7] | outcome [8] | Potency [9]

CN1C(=O)N(C)C(O)C1O (centres undefined)
inactive: outcome [1] | outcome [2] | outcome [3] | outcome [4] | outcome [5] | outcome [6] | outcome [7] | outcome [8] | Potency [9] | Potency [10]

CCC(C)S (centres undefined)
inactive: fluorescence, % of fluorescein [1] 0.0934% [at 3.72 µM] | fluorescence, % of fluorescent control [2] 0.0638% [at 3.72 µM] | activity change [3] -0.0524% [at 3.72 µM] | fluorescence, % of fluorescent control [4] -0.0589% [at 3.72 µM] | fluorescence, % of Rose Bengal [5] -0.203% [at 3.72 µM] | fluorescence, % of fluorescent control [6] -0.0422% [at 3.72 µM] | fluorescence, % of fluorescein control [7] 0.0002% [at 3.72 µM] | fluorescence, % of fluorescent control [8] -0.0637% [at 3.72 µM] | activation [9] -0.406% [at 3.1 µM] | activity change, negative = inhibition [10] 1.31% [at 3.15 µM]

CCC(=O)OC(C)c1ccccc1 (centres undefined)
inactive: outcome [1] | outcome [2] | outcome [3] | outcome [4] | outcome [5] | outcome [6] | outcome [7] | outcome [8] | Potency [9]

COC(=O)c1ccc(C)cc1C1=NC(C)(C(C)C)C(=O)N1 (centres undefined)
inactive: outcome [1] | outcome [2] | outcome [3] | outcome [4] | outcome [5] | outcome [6] | outcome [7] | outcome [8] | Potency [10]

C[C@H]1C[C@@H](O)CC(C)(C)C1
inactive: outcome [1] | outcome [2] | outcome [3] | outcome [4] | outcome [5] | outcome [6] | outcome [7] | outcome [8] | Potency [10]

Cc1cc2c(cc1S(N)(=O)=O)S(=O)(=O)CCC2
inactive: outcome [1] | outcome [2] | outcome [3] | outcome [4] | outcome [5] | outcome [6] | outcome [7] | outcome [8] | Potency [10]
